# In the supplement of paper PMC8728848:
# Many of the other results were omitted from the sample, so the strongest signals are more common in it than they were.
# B1: LngA (Escherichia coli) (protein)
# chain: MLSVYNRTQKFKAEARKKIAKYHELRKQRGMSLLEVIIVLGIIGTIAAGVVILAQRAFDSRAVTDLVTNTNTVRVRMKDAYQRDGKYPDFVDPLSLTANTIKTDTSGIPAAQLVQLGKITPDEVRNNISGDFIAIGGALTSNGAQVKKGFAIELNGLSQEQCRSILGQVGNNWEYVAIGTSASGSYAMTATGVDMSVAASTTVLRSLGNNGQTTLTADKILSTCTAQVNSITLGSR
# Experiments:
# Experiment in all cases: glycan array binding signal (z-score within array); higher = stronger binding
# Settings in all cases: glycan notation: IUPAC condensed, linker removed
# [1] = biological target: Fuc(a1-2)Gal(b1-4)GlcNAc(b1-3)Gal(b1-4)GlcNAc(b1-2)Man(a1-3)[Fuc(a1-2)Gal(b1-4)GlcNAc(b1-3)Gal(b1-4)GlcNAc(b1-2)Man(a1-6)]Man(b1-4)GlcNAc(b1-4)GlcNAc
# Outline: (§1)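 The binding signal is a Z-score computed within each array. Data were drawn from 3228 arrays in the Consortium for Functional Glycomics database, restricted to those with a known protein sequence. Scores were averaged over arrays of the same protein sequence at different concentrations or buffers, and over linkers, and negative values can be taken as non-binding.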
# [2] = biological target: Fuc(a1-2)Gal(b1-4)[Fuc(a1-3)]GlcNAc(b1-3)Gal(b1-4)[Fuc(a1-3)]GlcNAc(b1-3)Gal(b1-4)[Fuc(a1-3)]GlcNAc
# Outline: as §1
# [3] = biological target: Fuc(a1-2)Gal(b1-4)[Fuc(a1-3)]GlcNAc(b1-3)GalNAc
# Outline: as §1
# [4] = biological target: Fuc(a1-2)Gal6S(b1-4)Glc6S
# Outline: as §1
# [5] = biological target: Fuc(a1-3)[Gal(b1-4)]GlcNAc(b1-6)GalNAc
# Outline: as §1
# Gal(a1-2)Gal = biological target: Gal(a1-2)Gal
# Outline: as §1
# Gal(a1-3)Gal(b1-3)GlcNAc = biological target: Gal(a1-3)Gal(b1-3)GlcNAc
# Outline: as §1
# Gal(a1-3)Gal(b1-4)Glc = biological target: Gal(a1-3)Gal(b1-4)Glc
# Outline: as §1
# Gal(a1-4)GlcNAc = biological target: Gal(a1-4)GlcNAc
# Outline: as §1
# Gal(b1-2)Gal = biological target: Gal(b1-2)Gal
# Outline: as §1
# Gal(b1-3)Gal = biological target: Gal(b1-3)Gal
# Outline: as §1
# Gal(b1-3)GalNAc = biological target: Gal(b1-3)GalNAc
# Outline: as §1
# [6] = biological target: Gal(b1-3)[Fuc(a1-4)]GlcNAc(b1-6)GalNAc
# Outline: as §1
# [7] = biological target: Gal(b1-4)GalNAc(b1-3)[Fuc(a1-2)]Gal(b1-4)GlcNAc
# Outline: as §1
# [8] = biological target: Gal(b1-4)GlcNAc(b1-3)Gal(b1-4)GlcNAc(b1-2)Man(a1-3)[Gal(b1-4)GlcNAc(b1-3)Gal(b1-4)GlcNAc(b1-2)Man(a1-6)]Man(b1-4)GlcNAc(b1-4)GlcNAc
# Outline: as §1
# [9] = biological target: Gal(b1-4)GlcNAc(b1-3)Gal(b1-4)GlcNAc(b1-2)Man(a1-3)[Gal(b1-4)GlcNAc(b1-3)Gal(b1-4)GlcNAc(b1-2)Man(a1-6)]Man(b1-4)GlcNAc(b1-4)[Fuc(a1-6)]GlcNAc
# Outline: as §1
# [10] = biological target: Gal(b1-4)GlcNAc(b1-3)Gal(b1-4)GlcNAc(b1-2)[Gal(b1-4)GlcNAc(b1-3)Gal(b1-4)GlcNAc(b1-6)]Man(a1-6)[Gal(b1-4)GlcNAc(b1-3)Gal(b1-4)GlcNAc(b1-2)Man(a1-3)]Man(b1-4)GlcNAc(b1-4)[Fuc(a1-6)]GlcNAc
# Outline: as §1
# [11] = biological target: Gal(b1-4)GlcNAc(b1-3)Gal(b1-4)GlcNAc(b1-3)Gal(b1-4)GlcNAc(b1-2)Man(a1-3)[Gal(b1-4)GlcNAc(b1-3)Gal(b1-4)GlcNAc(b1-3)Gal(b1-4)GlcNAc(b1-2)Man(a1-6)]Man(b1-4)GlcNAc(b1-4)GlcNAc
# Outline: as §1
# [12] = biological target: Gal(b1-4)GlcNAc(b1-3)[Gal(b1-4)GlcNAc(b1-6)]Gal(b1-4)GlcNAc
# Outline: as §1
# [13] = biological target: Gal(b1-4)GlcNAc(b1-3)[GlcNAc(b1-6)]Gal(b1-4)GlcNAc
# Outline: as §1
# Gal(b1-4)GlcNAc6P = biological target: Gal(b1-4)GlcNAc6P
# Outline: as §1
# Gal(b1-6)Gal = biological target: Gal(b1-6)Gal
# Outline: as §1
# Gal3S(b1-3)GlcNAc = biological target: Gal3S(b1-3)GlcNAc
# Outline: as §1
# Gal3S(b1-4)Glc = biological target: Gal3S(b1-4)Glc
# Outline: as §1
# Gal3S6S(b1-4)GlcNAc6S = biological target: Gal3S6S(b1-4)GlcNAc6S
# Outline: as §1
# GalNAc(b1-3)Gal = biological target: GalNAc(b1-3)Gal
# Outline: as §1
# [14] = biological target: GalNAc(b1-4)GlcNAc(b1-2)Man(a1-3)[GalNAc(b1-4)GlcNAc(b1-2)Man(a1-6)]Man(b1-4)GlcNAc(b1-4)GlcNAc
# Outline: as §1
# GalNAc(b1-4)GlcNAc6S = biological target: GalNAc(b1-4)GlcNAc6S
# Outline: as §1
# Glc(a1-6)Glc(a1-6)Glc = biological target: Glc(a1-6)Glc(a1-6)Glc
# Outline: as §1
# GlcA(b1-6)Gal = biological target: GlcA(b1-6)Gal
# Outline: as §1
# [15] = biological target: GlcNAc(a1-4)Gal(b1-4)GlcNAc(b1-3)Gal(b1-4)[Fuc(a1-3)]GlcNAc(b1-3)Gal(b1-4)[Fuc(a1-3)]GlcNAc
# Outline: as §1
# [16] = biological target: GlcNAc(b1-3)Gal(b1-3)GalNAc
# Outline: as §1
# GlcNAc(b1-3)Gal(b1-4)Glc = biological target: GlcNAc(b1-3)Gal(b1-4)Glc
# Outline: as §1
# [17] = biological target: GlcNAc(b1-3)Gal(b1-4)GlcNAc(b1-6)[Gal(b1-3)]GalNAc
# Outline: as §1
# Kdn(a2-3)Gal(b1-3)GalNAc = biological target: Kdn(a2-3)Gal(b1-3)GalNAc
# Outline: as §1
# [18] = biological target: Man(a1-2)Man(a1-2)Man(a1-3)Man
# Outline: as §1
# [19] = biological target: Man(a1-2)Man(a1-3)[Man(a1-2)Man(a1-6)]Man(a1-6)[Man(a1-2)Man(a1-2)Man(a1-3)]Man
# Outline: as §1
# Man(a1-3)[Man(a1-6)]Man = biological target: Man(a1-3)[Man(a1-6)]Man
# Outline: as §1
# [20] = biological target: Man(a1-3)[Man(a1-6)]Man(a1-6)[Man(a1-2)Man(a1-3)]Man(b1-4)GlcNAc(b1-4)GlcNAc
# Outline: as §1
# Man(a1-6)Man = biological target: Man(a1-6)Man
# Outline: as §1
# [21] = biological target: Neu5Ac(a2-3)Gal(b1-3)GalNAc(b1-3)Gal(a1-4)Gal(b1-4)Glc
# Outline: as §1
# [22] = biological target: Neu5Ac(a2-3)Gal(b1-4)GlcNAc(b1-2)Man
# Outline: as §1
# [23] = biological target: Neu5Ac(a2-3)Gal(b1-4)GlcNAc(b1-3)Gal
# Outline: as §1
# [24] = biological target: Neu5Ac(a2-3)Gal(b1-4)GlcNAc(b1-3)Gal(b1-4)GlcNAc(b1-3)Gal(b1-4)GlcNAc
# Outline: as §1
# [25] = biological target: Neu5Ac(a2-3)Gal(b1-4)GlcNAc(b1-3)Gal(b1-4)[Fuc(a1-3)]GlcNAc
# Outline: as §1
# [26] = biological target: Neu5Ac(a2-3)Gal(b1-4)GlcNAc(b1-6)[Neu5Ac(a2-3)Gal(b1-3)]GalNAc
# Outline: as §1
# [27] = biological target: Neu5Ac(a2-6)Gal(b1-3)GlcNAc(b1-3)[Gal(b1-4)GlcNAc(b1-6)]Gal(b1-4)Glc
# Outline: as §1
# Neu5Ac(a2-6)Gal(b1-4)Glc = biological target: Neu5Ac(a2-6)Gal(b1-4)Glc
# Outline: as §1
# [28] = biological target: Neu5Ac(a2-6)Gal(b1-4)GlcNAc(b1-2)Man(a1-3)[Gal(b1-4)GlcNAc(b1-2)Man(a1-6)]Man(b1-4)GlcNAc(b1-4)GlcNAc
# Outline: as §1
# [29] = biological target: Neu5Ac(a2-6)Gal(b1-4)GlcNAc(b1-2)Man(a1-3)[Man(a1-6)]Man(b1-4)GlcNAc(b1-4)GlcNAc
# Outline: as §1
# [30] = biological target: Neu5Ac(a2-6)Gal(b1-4)GlcNAc(b1-3)Gal(b1-4)GlcNAc(b1-3)GalNAc
# Outline: as §1
# [31] = biological target: Neu5Ac(a2-6)Gal(b1-4)GlcNAc(b1-6)GalNAc
# Outline: as §1
# [32] = biological target: Neu5Ac(a2-8)Neu5Ac(a2-8)Neu5Ac(a2-3)[Gal(b1-3)GalNAc(b1-4)]Gal(b1-4)Glc
# Outline: as §1
# [33] = biological target: Neu5Ac(a2-8)Neu5Gc(a2-3)Gal(b1-4)GlcNAc
# Outline: as §1
# [34] = biological target: Neu5Gc(a2-6)Gal(b1-4)GlcNAc
# Outline: as §1
binder,measurement,setting,value
B1,glycan array binding signal (z-score),[1],-0.248
same,glycan array binding signal (z-score),[2],-0.414
same,glycan array binding signal (z-score),[3],0.215
same,glycan array binding signal (z-score),[4],0.398
same,glycan array binding signal (z-score),[5],-0.182
same,glycan array binding signal (z-score),Gal(a1-2)Gal,0.247
same,glycan array binding signal (z-score),Gal(a1-3)Gal(b1-3)GlcNAc,2.92
same,glycan array binding signal (z-score),Gal(a1-3)Gal(b1-4)Glc,-0.144
same,glycan array binding signal (z-score),Gal(a1-4)GlcNAc,-0.206
same,glycan array binding signal (z-score),Gal(b1-2)Gal,2.94
same,glycan array binding signal (z-score),Gal(b1-3)Gal,-0.316
same,glycan array binding signal (z-score),Gal(b1-3)GalNAc,-0.143
same,glycan array binding signal (z-score),[6],-0.438
same,glycan array binding signal (z-score),[7],-0.632
same,glycan array binding signal (z-score),[8],3.2
same,glycan array binding signal (z-score),[9],-0.289
same,glycan array binding signal (z-score),[10],4.27
same,glycan array binding signal (z-score),[11],3.43
same,glycan array binding signal (z-score),[12],-0.205
same,glycan array binding signal (z-score),[13],-0.507
same,glycan array binding signal (z-score),Gal(b1-4)GlcNAc6P,4.74
same,glycan array binding signal (z-score),Gal(b1-6)Gal,0.393
same,glycan array binding signal (z-score),Gal3S(b1-3)GlcNAc,-0.1
same,glycan array binding signal (z-score),Gal3S(b1-4)Glc,4.16
same,glycan array binding signal (z-score),Gal3S6S(b1-4)GlcNAc6S,2.24
same,glycan array binding signal (z-score),GalNAc(b1-3)Gal,0.532
same,glycan array binding signal (z-score),[14],-0.153
same,glycan array binding signal (z-score),GalNAc(b1-4)GlcNAc6S,-0.467
same,glycan array binding signal (z-score),Glc(a1-6)Glc(a1-6)Glc,0.075
same,glycan array binding signal (z-score),GlcA(b1-6)Gal,0.408
same,glycan array binding signal (z-score),[15],0.38
same,glycan array binding signal (z-score),[16],0.147
same,glycan array binding signal (z-score),GlcNAc(b1-3)Gal(b1-4)Glc,-0.256
same,glycan array binding signal (z-score),[17],-0.006
same,glycan array binding signal (z-score),Kdn(a2-3)Gal(b1-3)GalNAc,-0.202
same,glycan array binding signal (z-score),[18],-0.556
same,glycan array binding signal (z-score),[19],-0.506
same,glycan array binding signal (z-score),Man(a1-3)[Man(a1-6)]Man,-0.411
same,glycan array binding signal (z-score),[20],-0.239
same,glycan array binding signal (z-score),Man(a1-6)Man,3.82
same,glycan array binding signal (z-score),[21],-0.375
same,glycan array binding signal (z-score),[22],3.6
same,glycan array binding signal (z-score),[23],-0.531
same,glycan array binding signal (z-score),[24],-0.508
same,glycan array binding signal (z-score),[25],2.73
same,glycan array binding signal (z-score),[26],-0.439
same,glycan array binding signal (z-score),[27],-0.533
same,glycan array binding signal (z-score),Neu5Ac(a2-6)Gal(b1-4)Glc,-0.2
same,glycan array binding signal (z-score),[28],-0.321
same,glycan array binding signal (z-score),[29],-0.28
same,glycan array binding signal (z-score),[30],-0.361
same,glycan array binding signal (z-score),[31],2.77
same,glycan array binding signal (z-score),[32],-0.06
same,glycan array binding signal (z-score),[33],-0.319
same,glycan array binding signal (z-score),[34],-0.433
